# Reference: PubChem BioAssay (NCATS)
# Records with an inconclusive call do not appear. Activity calls are given as the source filed them. Unless noted, calls follow the shape of the dose curve; as a rule, active = well fitted curve in the direction sought with a large enough effect; inconclusive = small, poorly fitted or top-dose-only effect, or another doubt; inactive = no such curve, though single readings can be large; an effect the other way counts as inactive or inconclusive.
# Legend:
# [1] = target: Catechol O-methyltransferase (Homo sapiens) (UniProt P21964); test: Confirmatory Screen for Target Class Profiling of Small Molecule Inhibitors of Methyltransferases (AID 1745852; calls by dose curve; as to activity change, negative = inhibition: % is scaled to controls: 0 for no effect and ±100 for the full control effect); details: MTase-Glo luminescence, SAH detection, recombinant enzyme; measured here: COMT max response; stronger effect = lower value
# [2] = target: Guanidinoacetate N-methyltransferase (Homo sapiens) (UniProt Q14353); test: as above; details: MTase-Glo luminescence, SAH detection, recombinant enzyme; activity change, negative = inhibition: at 57.3 µM (top of the series) unless noted; series mostly up to 57.3 µM
# [3] = target: Nicotinamide N-methyltransferase (Homo sapiens) (UniProt P40261); test: as above; details: MTase-Glo luminescence, SAH detection, recombinant enzyme; measured here: NNMT max response; stronger effect = lower value
# [4] = target: Phenylethanolamine N-methyltransferase (Homo sapiens) (UniProt P11086); test: as above; details: MTase-Glo luminescence, SAH detection, recombinant enzyme; measured here: PNMT max response; stronger effect = lower value
# [5] = target: Glutathione peroxidase 1 (Homo sapiens) (UniProt P07203); test: Primary qHTS Assay for Inhibitors of Recombinant Selenoprotein Glutathione Peroxidase 1 (GPX1) (AID 1845191); details: recombinant GPX1, GR-coupled NADPH fluorescence, 15 min; series mostly up to 48.8 µM; also: nearly all actives have a fitted effect of over 65% in size
# Outline: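 GR-coupled assay: compounds preincubated 30 min at room temperature with GPX1, then reaction started with CHP; final 10 nM GPX1, 1 mM GSH, 0.5 mM CHP, 0.5 mM NADPH, 100 nM GR, 0.01% BSA, pH 7.5 Tris buffer. NADPH fluorescence (340/450 nm) read at 0 and 15 min.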
# [6] = NCATS anti-infectives library activity on HEK293 viability as a counter-qHTS vs the C. elegans viability qHTS (AID 1745854); details: HEK293 viability counter-screen; series mostly up to 41.8 µM
# Outline: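 HEK293 cells, 1500 per well, exposed 24 hr at 37C in 5% CO2 to compounds in a 1:5 titration, up to 41.7 uM final. Viability read as CellTiter-Glo luminescence after 10 min at room temperature.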
# Potency is read from the fitted curve at half-maximal effect.
# Sequence of Catechol O-methyltransferase (Homo sapiens) (P21964 whole entry, looked up): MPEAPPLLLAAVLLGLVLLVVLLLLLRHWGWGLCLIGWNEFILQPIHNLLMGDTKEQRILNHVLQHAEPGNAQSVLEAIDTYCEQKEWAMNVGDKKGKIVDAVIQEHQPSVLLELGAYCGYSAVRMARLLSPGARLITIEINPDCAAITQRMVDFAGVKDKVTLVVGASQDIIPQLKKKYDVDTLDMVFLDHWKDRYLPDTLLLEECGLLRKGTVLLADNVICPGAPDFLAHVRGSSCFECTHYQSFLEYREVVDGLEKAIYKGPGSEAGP
# Sequence of Glutathione peroxidase 1 (Homo sapiens) (P07203 whole entry, looked up): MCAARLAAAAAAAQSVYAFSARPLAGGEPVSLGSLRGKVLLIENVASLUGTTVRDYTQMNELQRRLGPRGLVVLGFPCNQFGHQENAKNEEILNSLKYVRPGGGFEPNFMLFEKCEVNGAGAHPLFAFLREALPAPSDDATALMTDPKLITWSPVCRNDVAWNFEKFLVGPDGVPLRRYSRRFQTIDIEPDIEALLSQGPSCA
# Sequence of Phenylethanolamine N-methyltransferase (Homo sapiens) (P11086 whole entry, looked up): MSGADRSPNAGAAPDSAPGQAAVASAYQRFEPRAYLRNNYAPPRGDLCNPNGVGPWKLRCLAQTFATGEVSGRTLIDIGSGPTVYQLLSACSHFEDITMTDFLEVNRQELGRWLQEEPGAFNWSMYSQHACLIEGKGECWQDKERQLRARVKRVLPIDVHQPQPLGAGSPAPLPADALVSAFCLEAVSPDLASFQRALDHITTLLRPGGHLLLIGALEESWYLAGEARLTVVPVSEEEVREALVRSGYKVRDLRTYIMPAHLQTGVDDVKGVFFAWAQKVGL
# Sequence of Nicotinamide N-methyltransferase (Homo sapiens) (P40261 whole entry, looked up): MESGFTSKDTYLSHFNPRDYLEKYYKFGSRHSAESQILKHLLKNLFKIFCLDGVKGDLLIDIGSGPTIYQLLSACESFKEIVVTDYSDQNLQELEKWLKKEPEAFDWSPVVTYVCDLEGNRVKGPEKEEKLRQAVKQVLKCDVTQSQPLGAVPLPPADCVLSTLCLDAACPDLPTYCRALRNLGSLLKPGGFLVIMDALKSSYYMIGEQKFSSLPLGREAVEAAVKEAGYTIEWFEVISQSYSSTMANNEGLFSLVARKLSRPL
smiles,measurement,setting,value
CCCC1c2cccn2CCN1C(=O)Nc1ccccc1Br (configuration not stated),activity,[1],-6.73%
same,"activity change, negative = inhibition",[2],-3.12%
same,activity,[3],-13.8%
same,activity,[4],-7.98%
COc1cc2nc(N3CCCCC3)nc(NC3CCN(C)CC3)c2cc1OC,activity,[1],1.4%
same,"activity change, negative = inhibition",[2],3.17%
same,activity,[3],-11.7%
same,activity,[4],-7.42%
same,Potency,[5],18 µM (active)
CC1CCN(CCCNC(=O)C2CCc3sc(C(=O)N4CCCC4)cc3C2)CC1 (configuration not stated),activity,[1],4.14%
same,"activity change, negative = inhibition",[2],6.27%
same,activity,[3],-0.224%
same,activity,[4],4.65%
COc1ccc(N2CCN(C(=O)c3cc(NC(C)=O)cc4nc(C)ccc34)CC2)cc1,activity,[1],1.89%
same,"activity change, negative = inhibition",[2],4.56%
same,activity,[3],4.7%
same,activity,[4],7.32%
CCCC1c2cccn2CCN1C(=O)Nc1ccc(Br)cc1 (configuration not stated),activity,[1],-7.6%
same,"activity change, negative = inhibition",[2],-4.2%
same,activity,[3],-18.3%
same,activity,[4],-12.2%
Cc1noc(C)c1-c1cc2c(cc(C)n2CCN(C)C)c(Nc2ccncn2)n1,activity,[1],-14.2%
same,"activity change, negative = inhibition",[2],-6.67% [at 85.7 µM]
same,activity,[3],-15.3%
same,activity,[4],-28.6%
CC1CCCCN1CCNC(=O)CCc1nnc2n(Cc3ccc(F)cc3)c(=O)c3ccccc3n12 (configuration not stated),activity,[1],4.47%
same,"activity change, negative = inhibition",[2],0%
same,activity,[3],-9.89%
same,activity,[4],0.568%
c1ccc(-c2cc3c(cn2)NCCN(CC2CC2)C3)cc1,activity,[1],8.66%
same,"activity change, negative = inhibition",[2],7.08% [at 114 µM]
same,activity,[3],4.63%
same,activity,[4],6.73%
CN1CCCC2(C1)CN(C)c1ccc(C(=O)NCC3CCCCC3)cc12 (configuration not stated),activity,[1],1.14%
same,"activity change, negative = inhibition",[2],-0.167% [at 85.7 µM]
same,activity,[3],-10.6%
same,activity,[4],-0.542%
CCN(CC)CCCNC(=O)CCc1nnc2n(Cc3ccccc3)c(=O)c3ccccc3n12,activity,[1],1.43%
same,"activity change, negative = inhibition",[2],0%
same,activity,[3],-2.92%
same,activity,[4],0.626%
N#Cc1cnc(N2CC3CCC(C2)N3CC(F)(F)F)s1,activity,[1],-0.326%
same,"activity change, negative = inhibition",[2],-4.72% [at 85.7 µM]
same,activity,[3],-7.9%
same,activity,[4],-0.128%
CCc1ccc(N2C(=O)c3cc4sccc4n3CC2(C)C(=O)NC2CCCCCC2)cc1 (configuration not stated),activity,[1],-4.01%
same,"activity change, negative = inhibition",[2],0.902%
same,activity,[3],-5.2%
same,activity,[4],-7.25%
CC1CCCCN1CCCNC(=O)c1cc2c(s1)CN(C1CCCC1)C2 (configuration not stated),activity,[1],3.35%
same,"activity change, negative = inhibition",[2],2.38%
same,activity,[3],3.93%
same,activity,[4],4.11%
CC(C)CCN1CC2(CCCN(C(=O)c3ccn(C)c(=O)c3)C2)CCC1=O (configuration not stated),activity,[1],5.04%
same,"activity change, negative = inhibition",[2],8.37%
same,activity,[3],3.97%
same,activity,[4],1.77%
Cc1ccc(S(=O)(=O)c2nnn3c2nc(N2CCC(N4CCCCC4)CC2)c2ccccc23)cc1C,activity,[1],-1.85%
same,"activity change, negative = inhibition",[2],0%
same,activity,[3],-9.07%
same,activity,[4],-3.83%
COc1cc2nc(N3CCCCC3)nc(NC3CCN(Cc4ccccc4)CC3)c2cc1OC,activity,[1],11.8%
same,Potency,[2],0.968 µM (active)
same,activity,[3],-38.9%
same,activity,[4],1.57%
same,Potency,[5],16.1 µM (active)
Cc1cnccc1NCCn1ccnc1-c1cc2n(n1)CCCNC2,activity,[1],-0.636%
same,"activity change, negative = inhibition",[2],2.5%
same,activity,[3],0.35%
same,activity,[4],0.494%
O=C1c2ccccc2C(=O)c2cc(S(=O)(=O)Nc3ccc(Br)cc3)ccc21,activity,[1],0.0189%
same,"activity change, negative = inhibition",[2],-0.0818%
same,activity,[3],-13.8%
same,activity,[4],-18.5%
COc1cccc(NC(=O)Cn2c(=O)oc3cc(S(=O)(=O)N4CC(C)CC(C)C4)ccc32)c1 (configuration not stated),activity,[1],3.17%
same,"activity change, negative = inhibition",[2],0%
same,activity,[3],-1.21%
same,activity,[4],-70.5%
COc1ccc2cc(CNc3ccc(C)cc3)c(=O)n(CC(=O)Nc3cccc(C(F)(F)F)c3)c2c1,activity,[1],-6.71%
same,"activity change, negative = inhibition",[2],-9.44%
same,activity,[3],-13.5%
same,activity,[4],-7.35%
same,Potency,[5],inactive
COc1cc2c(c(OC)c1OC)-c1c(cc(OC)c(OC)c1OC)CC(C)C(C)C2 (configuration not stated),Potency,[6],inactive
CCNC(=O)c1cc2c(-c3cc(C(C)(C)O)ccc3Oc3c(C)cc(F)cc3C)cn(C)c(=O)c2[nH]1,Potency,[6],inactive
CC(=O)N1CCC(C(=O)N(CCCN2CCC(Cc3ccc(C(N)=O)cc3)CC2)c2ccc(C)c(Cl)c2)CC1,Potency,[6],inactive
CC(C)(C)OC(=O)N[C@H]1CCCCC/C=C\[C@@H]2C[C@@]2(C(=O)NS(=O)(=O)C2CC2)NC(=O)[C@@H]2C[C@@H](OC(=O)N3Cc4cccc(F)c4C3)CN2C1=O,Potency,[6],inactive
CC(=O)O[C@@]1(C)C[C@@H](O)[C@]2(O)C=CO[C@@H](OC3OC(CO)C(O)C(O)C3O)[C@@H]21 (some centres not stated),Potency,[6],inactive
OC[C@H]1O[C@@H](Oc2c(O)cc(O)cc2/C=C/c2ccc(O)cc2)[C@H](O)[C@@H](O)[C@@H]1O,Potency,[6],inactive
O=[N+]([O-])c1ccc(S(=O)(=O)N2CCN(c3ccnc4cc(Cl)ccc34)CC2)c([N+](=O)[O-])c1,Potency,[6],10 µM (active)
C[C@H]1CC[C@@]2(O)C(C)(C)[C@@H]3CC[C@@]2(C)[C@H]1C3,Potency,[6],inactive
Cc1ccc(C(=O)NCCCCCC(=O)Nc2ccccc2N)cc1,Potency,[6],inactive
Cc1cnc(C(=O)N[C@H]2CCCCC/C=C\[C@@H]3C[C@@]3(C(=O)NS(=O)(=O)C3CC3)NC(=O)[C@@H]3C[C@@H](Oc4nc5ccccc5c5ccccc45)CN3C2=O)cn1,Potency,[6],inactive
CS(=O)(=O)c1cc(-c2ccccc2)cc(S(=O)(=O)c2ccc(CN)s2)c1,Potency,[6],inactive
C/C(=N\NC(=O)C(NC(=O)c1ccccc1)c1n[nH]c(=O)c2ccccc12)c1cccc(Br)c1 (configuration not stated),Potency,[6],inactive
O=c1cc(-c2ccc(O)c(O)c2)oc2c([C@@H]3O[C@H](CO)[C@@H](O)[C@H](O)[C@H]3O)c(O)cc(O)c12,Potency,[6],inactive
COC(=O)c1cc(O)c(O)c(O)c1,Potency,[6],inactive
CNC(=O)[C@@H](NC(=O)[C@H](CCCc1ccccc1)[C@H](C)N(O)C=O)C(C)(C)C,Potency,[6],inactive
COC(=O)[C@H](CCSC)NC(=O)c1ccc(NC[C@@H](N)CS)cc1-c1ccccc1,Potency,[6],inactive
O=S(=O)(Cl)c1ccc(-c2ccccc2)cc1,Potency,[6],inactive
S=C(S)O[C@H]1C[C@H]2C[C@@H]1[C@@H]1CCC[C@H]21,Potency,[6],inactive
COc1ccc(C2C(C#N)=C(N)OC3=C2C(=O)CC(c2cccc4ccccc24)C3)cc1 (configuration not stated),Potency,[6],inactive
CC(C)CS(=O)(=O)c1oc(-c2ccc(F)cc2)nc1S(=O)(=O)c1ccccc1,Potency,[6],3.98 µM (active)
C[C@H](NC(=O)[C@H](Cc1ccccc1)NC(=O)OCc1ccccc1)C(=O)CF,Potency,[6],inactive
Oc1ccc(OC2CCCCO2)cc1 (configuration not stated),Potency,[6],14.1 µM (active)
C[C@@H]1O[C@@H](O[C@@H]2[C@@H](O)[C@H](OCCc3ccc(O)c(O)c3)O[C@H](CO)[C@H]2OC(=O)/C=C/c2ccc(O)c(O)c2)[C@H](O)[C@H](O)[C@H]1O,Potency,[6],inactive
CC(C)=C1C/C=C(\C)CC/C=C(\C)CC1=O,Potency,[6],inactive
COc1cc(O)c2c(=O)cc(-c3ccc(O)cc3)oc2c1,Potency,[6],inactive
Nc1cc(F)ccc1NC(=O)/C=C/c1cnn(C/C=C/c2ccccc2)c1,Potency,[6],inactive
COc1cc(O)c(CC=C(C)C)c2c1C(=O)CC(c1ccc(O)cc1)O2 (configuration not stated),Potency,[6],inactive
COc1cnc(-n2cnc(C)n2)c2c1c(C(=O)C(=O)N1CCN(C(=O)c3ccccc3)CC1)cn2COP(=O)(O)O,Potency,[6],inactive
C=C(C)[C@@H]1CC[C@]2(C(=O)O)CC[C@]3(C)[C@H](CC[C@@H]4[C@@]5(C)CC[C@H](OC(=O)CC(C)(C)C(=O)O)C(C)(C)[C@@H]5CC[C@]43C)[C@@H]12,Potency,[6],inactive
O=C(NCc1c(F)cc(F)cc1F)c1cn2c(c(O)c1=O)C(=O)N1C3CCC(C3)OC1C2 (configuration not stated),Potency,[6],inactive
Cn1c(Cn2ccc(C(F)(F)F)c(Oc3cc(Cl)cc(C#N)c3)c2=O)n[nH]c1=O,Potency,[6],inactive
CC(=O)N[C@@H](CC(=O)O)C(=O)N[C@@H](CCC(=O)O)C(=O)N[C@H](C(=O)N[C@H](C=O)CC(=O)O)C(C)C,Potency,[6],inactive
Cc1cn([C@H]2O[C@@H](CO)[C@H](O)[C@H]2F)c(=O)[nH]c1=O,Potency,[6],inactive
Cc1cn2nc([C@@H]3CCCCN3C(=O)c3cc(Cl)ccc3NS(C)(=O)=O)cc2nc1N1CC[C@H](N)C1,Potency,[6],inactive
